SMILES strings stand for the structures. Screen size: about 1,500 compounds; about 460 (31%) were called active.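 How the source made its calls: active means viability at or below 80% at any tested concentration, marking the compound as toxic; inactive means the rest.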 These entries were drawn from the full list. Entries with a potency or affinity are not part of this list.

A short description of the assay: THP-1 cell cytotoxicity, dose response, cytotoxicity control for Vif-APOBEC3G degradation inhibitor project, THP-1 cells (AID 1117359). The note with it: THP-1 viability, CellTiter-Glo luminescence, 72 h; series mostly up to 40 µM. In general terms: In ATP-based viability assays light output follows the ATP content of the culture.
Regarding `CCCCc1cc(C(=O)Cc2ccccn2)c(O)cc1O`, the compound was classed as inactive.

Regarding `COc1ccc(C(=O)OCC(=O)c2c(N)n(C)c(=O)n(C)c2=O)cc1OC`, the compound was called inactive.

Take `NC(=O)C1Cc2ccccc2CN1C(=O)c1nn(Cc2ccccc2)c(=O)c2ccccc12` (stereo not given): the compound was called inactive.

On to `Cc1cccc2nc(C(=O)Nc3cccc(C(=O)NC4CC4)c3)cn12`, for which the result was inactive.

Take `Cc1onc(-c2ccccc2)c1CNC(=O)C1COc2ccccc2O1` (stereo not given): the compound was called inactive.

Turning to `O=C(O)Cc1ccc(N=Nc2c(O)c(C(=O)O)cc3ccccc23)cc1`, the outcome was inactive.

With `Nc1cccc2cc(S(=O)(=O)O)ccc12`, the result was inactive.

`O=C1CC(N2CCOCC2)C(=O)N1c1ccc(Cl)cc1` (stereo not given): the compound was classed as inactive.

`O=C(O)c1ccc2c(c1)C1C=CCC1C(c1ccncc1)N2` (stereo not given): the outcome was inactive.

In the case of `S=C1NC2(CCCCCC2)N=C1c1ccccc1`, the call was inactive.

On to `CC(NC(=O)c1ccco1)C1CCCO1` (stereo not given), for which the result was inactive.

Consider `S=c1[nH]nc(Cn2nnc3ccccc32)n1-c1ccccc1`, for which the result was inactive.

As to `COc1ccccc1/C=C/C=C1N=C(/C=C/c2ccc(Cl)cc2)OC/1=O`, the compound was classed as inactive.

With `COc1cc(/C=N/NC(=O)c2ccc(NS(=O)(=O)c3cccs3)cc2)cc(OC)c1O`, the call was inactive.

With `C/C=C/c1ccc(OCC(=O)N2CCc3cc(OC)c(OC)cc3C2)c(OC)c1`, the call was inactive.

For the compound `COc1cc(/C=C(\CC(=O)O)c2nc3ccccc3s2)cc(OC)c1O`, the compound was called inactive.

In the case of `CCc1ccccc1NC(=O)N1CCc2ccccc21`, the compound was classed as inactive.

In the case of `CCN1CNC(=S)N(CCc2ccccc2)C1`, the outcome was inactive.

As to `Cc1cc(C)n2nc(C(=O)OCC(=O)N(C)CC(=O)Nc3ccc(F)cc3)nc2n1`, the call was inactive.

`CCN1CCN(C(=O)CN(C)S(=O)(=O)c2ccc(OC)c(C)c2)CC1`: the compound was classed as inactive.

On to `CCOC(=O)CNC(=O)Cn1cnc2c(nnn2-c2ccc(F)cc2)c1=O`, for which the result was inactive.

On to `COC/C=C/C1=CC2=CC(=O)C(C)(OC(=O)C3CCCC3)C(=O)C2=CO1` (stereo not given), for which the compound was classed as inactive.

Take `Clc1ccccc1N=Nc1ccccn1`: the compound was classed as inactive.

For the compound `CCOC(=O)C1CCCC12Nc1cccc3cccc(c13)N2` (stereo not given), the outcome was inactive.

Consider `COc1cc(OC)c2c(c1O)OC(c1ccccc1)CC2=O` (stereo not given), for which the result was inactive.

Turning to `Cc1noc(C)c1COc1ccc(C(=O)OCC(=O)N2c3ccccc3NC(=O)C2(C)C)cc1`, the result was inactive.

As to `CCOc1ccc(NC(=O)C2CCCN(S(=O)(=O)c3c(C)nn(C)c3C)C2)cc1` (stereo not given), the result was inactive.

As to `CC(=O)c1sc(C(=O)O)c(-c2ccco2)c1-c1ccco1`, the call was inactive.

Regarding `Cc1cc(CN2C(=O)c3ccccc3C2=O)cc(N2CCOCC2)c1`, the outcome was inactive.

In the case of `O=C(CCN1C(=O)c2ccccc2C1=O)NCc1ccco1`, the outcome was inactive.

With `CCCC(=O)C1=C(N(C)c2ccccc2)CC(C)(C)CC1=O`, the call was inactive.

Regarding `O=C(Nc1cccnc1)c1sc(Nc2ccccc2F)nc1-c1ccccc1`, the call was inactive.

As for `O=C(COc1ccccc1Cl)c1ccc[nH]1`, the outcome was inactive.

Turning to `C/C(=N\n1c(C)nc2ccccc2c1=O)c1ccc(C)o1`, the compound was called inactive.

As to `O=C(O)c1cc(N2N=C(C(F)(F)F)/C(=C/C=C/c3ccco3)C2=O)ccc1Cl`, the compound was called inactive.

With `COc1ccc(N=C2NC(=O)/C(=C\C=C\c3ccco3)S2)cc1`, the outcome was inactive.

Take `O=C(O)C(Cc1ccccc1)N1C(=O)/C(=C/C=C/c2ccco2)SC1=S` (stereo not given): the compound was called inactive.

For the compound `O=C1NN(c2cccc(Br)c2)C(=O)/C1=C\c1ccccc1`, the outcome was inactive.

As for `O=C1/C(=C\c2ccco2)NC(=S)N1c1ccccc1`, the call was inactive.

With `COC(=O)C1=C(C)N(Cc2ccccc2)C(=O)/C1=C\c1ccco1`, the compound was called inactive.

As for `O=C(Nc1ccc(Cl)cc1)Nc1ccc(N2CCC(C(F)(F)F)CC2)nc1`, the result was inactive.

Take `CC1CC(C)CN(C(=O)CSCC(=O)O)C1` (stereo not given): the compound was called inactive.

For the compound `Cn1c(C(=O)N[C@@H](C(=O)O)c2ccccc2)cc2cc(Cl)ccc21`, the call was inactive.

Regarding `C#Cc1ccc([C@H]2C=C(C(=O)N3CCOCC3)O[C@@H](OCc3ccc(CO)cc3)C2)cc1`, the compound was classed as inactive.

Turning to `Cc1cc(=O)n2nc(N3CCCC(C(=O)NC4CCC(C)CC4)C3)sc2n1` (stereo not given), the compound was called inactive.

With `O=C(O)Cc1cccc(=O)c(O)c1C(=O)O`, the outcome was inactive.

`COc1cc(NC(=O)c2noc3c2CCC3)c(OC)cc1Cl`: the compound was classed as inactive.

`CCOC(=O)C(=O)NCc1ccc(/C=C2/N=C(C)C(C(=O)OCC)=C2O)o1`: the outcome was inactive.

For `CN(C)c1nc(OCCNC(=O)COc2ccc(Cl)cc2Cl)nc(N2CCOCC2)n1`, the compound was called inactive.

Regarding `CC(=O)c1ccc(-c2nnc(CCC(=O)N(C)Cc3c(C)nc4ccccn34)o2)s1`, the call was inactive.

Turning to `CC(=O)Nc1nnc(-c2c(-c3c(Cl)cccc3Cl)noc2C)o1`, the compound was called inactive.

`CC1CCC/C(=C\Nc2ccc(O)cc2)C1=O` (stereo not given): the result was inactive.

Consider `CCC1CCC2(CC1)NC(=O)N(CC(=O)Nc1ccc(OC)c(Cl)c1)C2=O` (stereo not given), for which the result was inactive.

For `C=C(C)C(=O)Nc1cccc(C2=NOC3(C2)C[C@H](C(N)=O)N(C(=O)COc2ccc(Cl)cc2)C3)c1` (stereo not given in full), the call was inactive.

Take `Cc1nc2nc(-c3ccco3)nn2c(C)c1Cl`: the result was inactive.

For the compound `CC(=O)Nc1ccc(N=Nc2ccccc2)cc1`, the outcome was inactive.

Regarding `O=S(=O)(O)c1cc(O)c2ccc(Nc3ccccc3)cc2c1`, the call was inactive.

`CCn1c(SC(C)C(=O)O)nc2sc3c(c2c1=O)CCC3` (stereo not given): the compound was classed as inactive.

As for `COc1ccc(N/N=C(\C#N)C(=N)SCc2ccccc2)cc1`, the call was inactive.

Regarding `CC(=O)c1ccccc1NC(=O)COC(=O)CN1C(=O)C2CCCCC2C1=O` (stereo not given), the compound was called inactive.

In the case of `Cc1cc2cc3c(=O)[nH]c(=O)nc-3n(CC(O)C(O)C(O)CO)c2cc1C` (stereo not given), the call was inactive.

For the compound `CN(CCO)CC(O)CN(c1ccccc1)c1ccccc1` (stereo not given), the call was inactive.

Consider `Oc1cc2c(cc1O)[C@H]1c3ccc(O)c(O)c3OC[C@@]1(O)C2`, for which the outcome was inactive.

Consider `C(=C\c1ccco1)/c1ccc2ccccc2n1`, for which the compound was called inactive.

As for `O=C(O)c1ccc(-n2cccc2/C=C2/NC(=O)N(c3ccccc3)C2=O)cc1`, the compound was called inactive.

Consider `O=C(O)c1ccc(-n2cccc2/C=C2/NC(=O)N(c3cccc(Cl)c3)C2=O)cc1`, for which the call was inactive.

Regarding `COc1ccc(CCN2CC(C(=O)NCC(c3ccccc3)N(C)C)CC2=O)cc1OC` (stereo not given), the compound was called inactive.

`CN1CCN(C(=O)c2ccc(N(C)S(=O)(=O)c3cccs3)cc2)CC1`: the outcome was inactive.

In the case of `Cc1c(O)cc2c(c1O)C(=O)CC(c1ccc(O)cc1)O2` (stereo not given), the compound was classed as inactive.

As to `COC1=CC(=O)C(C2CC(=O)c3c(O)cc(O)cc3O2)=CC1=O` (stereo not given), the call was inactive.

As for `C(=N\Nc1nncn1/N=C/c1ccco1)/c1ccco1`, the compound was called inactive.

On to `Cn1c(=O)c2c(ncn2CC(=O)N/N=C/C=C/c2ccco2)n(C)c1=O`, for which the outcome was inactive.

Consider `Cn1c2ccccc2c2ccc3c(c21)C(=O)C=CC3=O`, for which the call was inactive.

On to `COc1ccc2[nH]c(C(=O)O)c(CCN3C(=O)c4cccc([N+](=O)[O-])c4C3=O)c2c1`, for which the result was inactive.

As to `COc1ccc(N2CCN(CC(=O)c3c(C)n(C)c4ccc(OC)cc34)CC2)cc1`, the call was inactive.

With `Cc1ccc(N=Nc2ccc(N)cc2C)c(S(N)(=O)=O)c1`, the result was inactive.

For `O=C1CNC(=O)/C1=C/c1ccc(Br)cc1`, the result was inactive.

For `O=C(COC(=O)c1ccc(O)cc1O)NNC(=O)c1cccs1`, the call was inactive.

Turning to `CC[n+]1ccc(C)c2cc(P(=O)(c3ccccc3)c3ccccc3)ccc21`, the outcome was inactive.

With `Cc1ccc(S(=O)(=O)n2ccc(=O)[nH]2)cc1`, the result was inactive.

For `O=C(CCS(=O)(=O)c1ccc(Br)cc1)NC1CCCC1`, the compound was called inactive.

As to `Cc1cc(NS(=O)(=O)c2cc(Cl)sc2Cl)no1`, the compound was called inactive.

With `Cc1cc(O)cc(O)c1C(=O)Cc1cnn(-c2ccccc2)c1`, the result was inactive.

As to `CCC1=C2CC[C@H]3C(=O)NC(=O)[C@H]3[C@H]2[C@@]2(Cc3ccccc3)C(=NCC(=O)OC)OC(=O)N2C1=O`, the result was inactive.

Regarding `CCN(CC)S(=O)(=O)c1cccc(NN=c2c(=O)c3ccccc3c2=O)c1`, the compound was classed as inactive.

`CCc1ccc2c(c1)cc(C)c1nnc(SCC(=O)Nc3cc(OC)c(OC)cc3C(=O)O)n12`: the outcome was inactive.

On to `COC/C=C/C1=CC2=CC(=O)C(C)(OC(=O)c3cnc4ccccc4n3)C(=O)C2=CN1c1ccccc1` (stereo not given), for which the result was inactive.

Turning to `Nc1ccc2c(O)cc(S(=O)(=O)O)cc2c1`, the result was inactive.

For the compound `CCOC(=O)C1CCN(c2ncnc3cc(OC)c(OC)cc23)CC1`, the compound was called inactive.

Consider `O=C(O)C1OC(Oc2c(-c3ccc(O)c(O)c3)oc3cc(O)cc(O)c3c2=O)C(O)C(O)C1O` (stereo not given), for which the call was inactive.

Take `COC(=O)C1=C(O)/C(=C\c2ccc(CNC(=O)C(=O)Nc3ccc(C)cc3)o2)N=C1C`: the call was inactive.

As for `CC(Sc1nnc(C2CC2)n1C)C(=O)Nc1ccc(N2CCOCC2)cc1` (stereo not given), the compound was classed as inactive.

Consider `CC1=C(C#N)C(=O)N(C2CCS(=O)(=O)C2)C(=O)/C1=C\c1ccco1` (stereo not given), for which the call was inactive.

As for `O=C1c2ccccc2C(=O)N1/N=C/c1ccc(O)c(O)c1O`, the call was inactive.

Regarding `Nc1ccc(Nc2ccccc2)c(S(=O)(=O)O)c1`, the compound was called inactive.

Take `Cc1ccc(NC(=O)COc2ccc(/C=N/NC(=O)CSCc3ccccc3)cc2)cc1`: the compound was called inactive.

For the compound `CCCCC1=CC2=CC(=O)C(C)(OC(=O)c3cnc4ccccc4n3)C(=O)C2=CO1` (stereo not given), the call was inactive.

For `c1cnc(N2CCN(c3cnccn3)CC2)nc1`, the call was inactive.

Regarding `COc1ccc(CN2CCNC(=O)C2CC(=O)NC2CCCC2)cc1OC` (stereo not given), the compound was classed as inactive.

With `CCN(CC)S(=O)(=O)c1ccc(C(=O)NCc2n[nH]c(=S)n2-c2ccccc2OC)cc1`, the outcome was inactive.

For the compound `Cc1ccc2c(c1)NC(=O)c1cc([N+](=O)[O-])ccc1O2`, the compound was classed as inactive.

For the compound `NS(=O)(=O)c1ccc(NC(=O)COC(=O)CC2Sc3ccccc3NC2=O)cc1` (stereo not given), the result was inactive.

For `CCOC(=O)c1ccc(NS(=O)(=O)c2ccc3oc(=O)[nH]c3c2)cc1`, the compound was called inactive.

On to `COC(=O)c1ccc(C(=O)OC)c(NC(=O)Cc2cccs2)c1`, for which the compound was classed as inactive.

In the case of `CC[C@H](C)[C@H](NC(N)=O)C(=O)NCCc1ccc(OC)cc1`, the call was inactive.

In the case of `COc1ccc(CCNC(=O)/C=C/c2ccco2)cc1`, the call was inactive.

`Nc1ccc(Oc2ncccn2)cc1`: the compound was classed as inactive.

Turning to `CCOC(=O)c1[nH]nc(-c2c(O)cc(C)cc2O)c1-c1csc(C)n1`, the result was inactive.

Regarding `O=C(Nc1ccccc1)c1ccc(S(=O)(=O)N(CCO)CCO)cc1`, the compound was called inactive.

Take `CC(C)OCCCNC(=O)c1cccs1`: the compound was called inactive.
